# Experimental data from article PMC7862700, “An all-to-all approach to the identification of sequence-specific readers for epigenetic DNA modifications on cytosine”.
# Legend:
# Test in all cases: DAPPL (digital affinity profiling via proximity ligation, sequencing); 10 mM Tris-HCl pH 7.5, 50 mM NaCl, 1 mM DTT, 4% glycerol, room temperature, 30 min; GST-TFs on glutathione beads, 16-mer random dsDNA library, 0.1% formaldehyde crosslink after washing; high values mean tight binding
# FLI1 = target: T1, FLI1 (Homo sapiens, UniProt Q01543 1-452); conditions: protein: recombinant; tags: N-terminal GST; dsDNA, one strand shown
# T1 sequence: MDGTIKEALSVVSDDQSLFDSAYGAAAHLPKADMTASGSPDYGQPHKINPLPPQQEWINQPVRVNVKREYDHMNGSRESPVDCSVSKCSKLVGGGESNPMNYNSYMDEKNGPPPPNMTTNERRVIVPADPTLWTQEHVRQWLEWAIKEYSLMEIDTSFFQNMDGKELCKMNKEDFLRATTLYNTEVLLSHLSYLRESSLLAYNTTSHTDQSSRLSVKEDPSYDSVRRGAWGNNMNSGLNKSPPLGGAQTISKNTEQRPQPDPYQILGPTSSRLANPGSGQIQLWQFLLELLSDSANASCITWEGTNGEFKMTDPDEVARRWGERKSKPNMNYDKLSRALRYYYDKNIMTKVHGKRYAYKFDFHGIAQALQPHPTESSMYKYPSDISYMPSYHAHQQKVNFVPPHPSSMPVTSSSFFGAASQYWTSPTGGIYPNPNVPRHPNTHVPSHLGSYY
# In short: (§1)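 A tag-only sample was pooled with DNA-barcoded human transcription factors that had been expressed in yeast as GST fusions and captured on glutathione beads. The pools were incubated for 30 min at room temperature with 200 nmole of a random double-stranded 16-mer DNA library in Tris/NaCl/DTT/glycerol buffer, then washed, crosslinked with 0.1% formaldehyde, proximity-ligated (BsaI/T4 ligase, 1 h, 37 °C), PCR-amplified and sequenced on an Illumina NextSeq500. Binding signal is each hexamer's read frequency for a factor divided by its frequency for the tag-only sample.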
# ELK1 = target: T2, ELK1 (Homo sapiens, UniProt P19419 1-428); conditions: protein: recombinant; tags: N-terminal GST; dsDNA, one strand shown
# T2 sequence: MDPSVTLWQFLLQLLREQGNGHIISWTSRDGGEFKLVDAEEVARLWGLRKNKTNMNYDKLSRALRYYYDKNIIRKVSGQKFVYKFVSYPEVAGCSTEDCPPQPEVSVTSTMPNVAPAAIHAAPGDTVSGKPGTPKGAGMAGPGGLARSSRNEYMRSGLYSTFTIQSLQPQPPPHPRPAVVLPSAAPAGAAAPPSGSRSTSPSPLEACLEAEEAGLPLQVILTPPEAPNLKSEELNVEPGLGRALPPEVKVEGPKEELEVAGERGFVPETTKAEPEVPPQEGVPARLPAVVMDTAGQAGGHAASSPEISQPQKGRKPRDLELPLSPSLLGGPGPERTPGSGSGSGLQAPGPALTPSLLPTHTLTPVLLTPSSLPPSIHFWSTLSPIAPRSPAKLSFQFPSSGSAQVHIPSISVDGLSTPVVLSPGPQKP
# In short: as §1
# GABPA = target: T3, GABPA (Homo sapiens, UniProt Q06546 1-454); conditions: protein: recombinant; tags: N-terminal GST; dsDNA, one strand shown
# T3 sequence: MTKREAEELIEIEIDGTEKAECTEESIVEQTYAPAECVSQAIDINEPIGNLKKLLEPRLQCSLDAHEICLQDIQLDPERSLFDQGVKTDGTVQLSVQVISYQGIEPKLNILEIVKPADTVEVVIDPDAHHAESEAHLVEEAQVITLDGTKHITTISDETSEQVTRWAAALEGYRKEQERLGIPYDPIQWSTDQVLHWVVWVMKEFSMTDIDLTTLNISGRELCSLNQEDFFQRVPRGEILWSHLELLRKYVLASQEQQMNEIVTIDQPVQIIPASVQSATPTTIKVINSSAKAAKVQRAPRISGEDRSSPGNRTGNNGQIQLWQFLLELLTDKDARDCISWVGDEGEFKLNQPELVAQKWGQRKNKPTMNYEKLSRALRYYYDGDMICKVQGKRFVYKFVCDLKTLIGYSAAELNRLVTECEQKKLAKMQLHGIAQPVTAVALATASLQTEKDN
# In short: as §1
# ERG = target: T4, ERG (Homo sapiens, UniProt P11308 1-479); conditions: protein: recombinant; tags: N-terminal GST; dsDNA, one strand shown
# T4 sequence: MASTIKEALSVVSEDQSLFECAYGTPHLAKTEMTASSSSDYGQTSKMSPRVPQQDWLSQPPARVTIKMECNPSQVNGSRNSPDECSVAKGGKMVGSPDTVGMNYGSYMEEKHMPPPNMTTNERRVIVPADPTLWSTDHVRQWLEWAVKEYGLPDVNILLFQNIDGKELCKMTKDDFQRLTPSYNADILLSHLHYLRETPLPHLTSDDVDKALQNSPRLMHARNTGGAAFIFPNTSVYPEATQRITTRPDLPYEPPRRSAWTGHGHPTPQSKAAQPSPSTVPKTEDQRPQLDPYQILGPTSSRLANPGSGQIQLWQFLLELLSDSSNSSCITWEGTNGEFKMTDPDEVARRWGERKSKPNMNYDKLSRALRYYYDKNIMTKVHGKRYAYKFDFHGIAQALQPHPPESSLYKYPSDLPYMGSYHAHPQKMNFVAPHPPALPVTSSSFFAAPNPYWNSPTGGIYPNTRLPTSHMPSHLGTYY
# In short: as §1
# ELF1 = ELF1 (Homo sapiens, UniProt P32519 1-619); conditions: protein: recombinant; tags: N-terminal GST; dsDNA, one strand shown
# In short: as §1
# EHF = target: T5, EHF (Homo sapiens, UniProt Q9NZC4 1-300); conditions: protein: recombinant; tags: N-terminal GST; dsDNA, one strand shown
# T5 sequence: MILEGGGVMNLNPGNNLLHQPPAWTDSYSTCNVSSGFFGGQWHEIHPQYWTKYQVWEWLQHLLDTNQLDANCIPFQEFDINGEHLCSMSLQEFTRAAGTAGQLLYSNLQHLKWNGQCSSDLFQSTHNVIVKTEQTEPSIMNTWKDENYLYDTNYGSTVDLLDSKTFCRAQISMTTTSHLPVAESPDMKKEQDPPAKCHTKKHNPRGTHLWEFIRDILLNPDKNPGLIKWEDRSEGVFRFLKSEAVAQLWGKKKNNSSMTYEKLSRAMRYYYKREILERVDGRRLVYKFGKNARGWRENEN
# In short: as §1
# SPI1 = SPI1 (Homo sapiens, UniProt P17947 1-270); conditions: protein: recombinant; tags: N-terminal GST; dsDNA, one strand shown
# In short: as §1
# SPIB = SPIB (Homo sapiens, UniProt Q01892 1-262); conditions: protein: recombinant; tags: N-terminal GST; dsDNA, one strand shown
# In short: as §1
# ELK3 = target: T6, ELK3 (Homo sapiens, UniProt P41970 1-407); conditions: protein: recombinant; tags: N-terminal GST; dsDNA, one strand shown
# T6 sequence: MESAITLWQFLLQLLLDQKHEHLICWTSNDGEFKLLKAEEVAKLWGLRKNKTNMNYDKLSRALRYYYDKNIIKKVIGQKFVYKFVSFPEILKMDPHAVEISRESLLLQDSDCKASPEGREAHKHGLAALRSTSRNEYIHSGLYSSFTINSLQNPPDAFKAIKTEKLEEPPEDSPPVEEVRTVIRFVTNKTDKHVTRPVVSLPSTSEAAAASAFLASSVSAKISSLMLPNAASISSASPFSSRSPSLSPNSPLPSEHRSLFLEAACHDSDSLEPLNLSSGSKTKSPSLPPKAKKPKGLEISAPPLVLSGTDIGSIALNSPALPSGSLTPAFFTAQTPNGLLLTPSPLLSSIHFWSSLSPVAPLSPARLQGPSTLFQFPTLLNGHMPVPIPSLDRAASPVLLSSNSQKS
# In short: as §1
# FEV = target: T7, FEV (Homo sapiens, UniProt Q99581 1-238); conditions: protein: recombinant; tags: N-terminal GST; dsDNA, one strand shown
# T7 sequence: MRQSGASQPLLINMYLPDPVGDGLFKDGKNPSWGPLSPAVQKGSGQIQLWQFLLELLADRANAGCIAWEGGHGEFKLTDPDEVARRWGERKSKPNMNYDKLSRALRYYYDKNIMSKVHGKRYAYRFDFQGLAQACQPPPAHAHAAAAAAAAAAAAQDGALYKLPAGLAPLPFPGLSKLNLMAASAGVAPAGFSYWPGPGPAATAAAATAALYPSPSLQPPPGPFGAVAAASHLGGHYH
# In short: as §1
# ETV5 = ETV5 (Homo sapiens, UniProt P41161 1-510); conditions: protein: recombinant; tags: N-terminal GST; dsDNA, one strand shown
# In short: as §1
# HSF1 = HSF1 (Homo sapiens, UniProt Q00613 1-529); conditions: protein: recombinant; tags: N-terminal GST; chain copies: 3; dsDNA, one strand shown
# In short: as §1
# SPIC = target: T8, SPIC (Homo sapiens, UniProt Q8N5J4 1-248); conditions: protein: recombinant; tags: N-terminal GST; dsDNA, one strand shown
# T8 sequence: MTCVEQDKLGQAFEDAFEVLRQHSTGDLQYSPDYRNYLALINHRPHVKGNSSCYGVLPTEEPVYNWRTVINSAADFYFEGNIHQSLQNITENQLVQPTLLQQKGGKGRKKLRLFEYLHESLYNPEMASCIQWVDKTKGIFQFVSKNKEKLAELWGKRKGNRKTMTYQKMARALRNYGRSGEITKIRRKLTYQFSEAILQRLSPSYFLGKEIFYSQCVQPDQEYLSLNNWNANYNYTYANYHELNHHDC
# In short: as §1
# ELF4 = ELF4 (Homo sapiens, UniProt Q99607 1-663); conditions: protein: recombinant; tags: N-terminal GST; dsDNA, one strand shown
# In short: as §1
# ELK4 = target: T9, ELK4 (Homo sapiens, UniProt P28324-2 1-405); conditions: protein: recombinant; tags: N-terminal GST; dsDNA, one strand shown
# T9 sequence: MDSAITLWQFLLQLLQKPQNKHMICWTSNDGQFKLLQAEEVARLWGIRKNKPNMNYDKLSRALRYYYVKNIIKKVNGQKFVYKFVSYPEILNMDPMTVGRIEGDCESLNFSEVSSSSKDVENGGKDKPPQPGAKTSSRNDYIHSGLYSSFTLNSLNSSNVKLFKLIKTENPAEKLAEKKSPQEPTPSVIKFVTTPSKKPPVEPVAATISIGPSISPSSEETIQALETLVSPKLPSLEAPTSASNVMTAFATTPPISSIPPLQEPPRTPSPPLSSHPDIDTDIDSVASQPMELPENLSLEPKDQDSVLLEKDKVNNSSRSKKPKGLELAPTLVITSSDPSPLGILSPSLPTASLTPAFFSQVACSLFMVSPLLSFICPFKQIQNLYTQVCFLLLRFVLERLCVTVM
# In short: as §1
# ETV2 = target: T10, ETV2 (Homo sapiens, UniProt O00321 1-342); conditions: protein: recombinant; tags: N-terminal GST; dsDNA, one strand shown
# T10 sequence: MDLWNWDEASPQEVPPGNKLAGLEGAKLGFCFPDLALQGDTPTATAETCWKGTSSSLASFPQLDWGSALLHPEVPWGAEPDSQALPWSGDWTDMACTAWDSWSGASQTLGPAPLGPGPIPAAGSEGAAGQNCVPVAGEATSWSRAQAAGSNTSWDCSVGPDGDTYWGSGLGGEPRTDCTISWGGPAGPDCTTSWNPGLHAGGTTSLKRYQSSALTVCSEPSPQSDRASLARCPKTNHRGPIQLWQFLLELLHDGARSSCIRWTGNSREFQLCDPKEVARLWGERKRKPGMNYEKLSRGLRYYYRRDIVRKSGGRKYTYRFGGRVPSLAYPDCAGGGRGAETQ
# In short: as §1
# ELF3 = target: T11, ELF3 (Homo sapiens, UniProt P78545 1-371); conditions: protein: recombinant; tags: N-terminal GST; dsDNA, one strand shown
# T11 sequence: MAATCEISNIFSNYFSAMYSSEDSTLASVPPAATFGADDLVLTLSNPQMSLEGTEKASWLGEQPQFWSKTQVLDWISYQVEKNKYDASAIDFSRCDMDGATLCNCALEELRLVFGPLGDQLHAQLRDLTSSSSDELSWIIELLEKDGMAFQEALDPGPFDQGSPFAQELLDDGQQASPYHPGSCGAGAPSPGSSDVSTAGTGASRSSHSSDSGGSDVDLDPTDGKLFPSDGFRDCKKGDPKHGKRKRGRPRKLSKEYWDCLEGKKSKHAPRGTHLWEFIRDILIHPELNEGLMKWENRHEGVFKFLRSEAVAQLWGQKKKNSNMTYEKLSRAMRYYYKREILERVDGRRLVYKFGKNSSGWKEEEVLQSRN
# In short: as §1
# CRX = CRX (Homo sapiens, UniProt O43186 1-299); conditions: protein: recombinant; tags: N-terminal GST; dsDNA, one strand shown
# In short: as §1
# ETV1 = ETV1 (Homo sapiens, UniProt P50549 1-477); conditions: protein: recombinant; tags: N-terminal GST; dsDNA, one strand shown
# In short: as §1
# HSF1, sequence (Q00613 whole entry): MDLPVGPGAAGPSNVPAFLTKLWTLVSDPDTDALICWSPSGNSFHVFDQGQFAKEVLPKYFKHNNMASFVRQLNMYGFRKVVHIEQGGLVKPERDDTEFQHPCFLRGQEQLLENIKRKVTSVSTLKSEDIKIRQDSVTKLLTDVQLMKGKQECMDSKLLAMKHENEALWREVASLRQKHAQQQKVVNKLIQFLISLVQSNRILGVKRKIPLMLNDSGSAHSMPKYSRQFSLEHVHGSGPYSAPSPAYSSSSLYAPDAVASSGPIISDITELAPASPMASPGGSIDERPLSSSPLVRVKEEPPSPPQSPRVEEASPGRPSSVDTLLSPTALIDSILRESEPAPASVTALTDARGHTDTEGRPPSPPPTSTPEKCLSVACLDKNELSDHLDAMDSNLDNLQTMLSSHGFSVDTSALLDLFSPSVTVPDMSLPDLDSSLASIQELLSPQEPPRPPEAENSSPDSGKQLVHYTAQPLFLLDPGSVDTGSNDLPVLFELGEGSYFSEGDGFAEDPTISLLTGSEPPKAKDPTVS
# ETV5, sequence (P41161 whole entry): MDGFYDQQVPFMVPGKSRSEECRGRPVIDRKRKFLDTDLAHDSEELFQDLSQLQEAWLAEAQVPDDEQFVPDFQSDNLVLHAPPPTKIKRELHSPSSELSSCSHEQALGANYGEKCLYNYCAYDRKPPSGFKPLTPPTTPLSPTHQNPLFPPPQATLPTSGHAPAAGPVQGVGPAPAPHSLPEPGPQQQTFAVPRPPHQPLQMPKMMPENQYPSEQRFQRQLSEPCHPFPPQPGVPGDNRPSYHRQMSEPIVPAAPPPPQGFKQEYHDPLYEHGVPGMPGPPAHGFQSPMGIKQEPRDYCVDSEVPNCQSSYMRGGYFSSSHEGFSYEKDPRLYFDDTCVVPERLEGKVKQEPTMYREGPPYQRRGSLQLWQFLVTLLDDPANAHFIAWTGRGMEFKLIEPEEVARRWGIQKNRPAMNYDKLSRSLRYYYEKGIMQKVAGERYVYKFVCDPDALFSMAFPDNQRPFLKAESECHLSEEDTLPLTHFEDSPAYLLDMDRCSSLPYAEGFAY
# SPIB, sequence (Q01892 whole entry): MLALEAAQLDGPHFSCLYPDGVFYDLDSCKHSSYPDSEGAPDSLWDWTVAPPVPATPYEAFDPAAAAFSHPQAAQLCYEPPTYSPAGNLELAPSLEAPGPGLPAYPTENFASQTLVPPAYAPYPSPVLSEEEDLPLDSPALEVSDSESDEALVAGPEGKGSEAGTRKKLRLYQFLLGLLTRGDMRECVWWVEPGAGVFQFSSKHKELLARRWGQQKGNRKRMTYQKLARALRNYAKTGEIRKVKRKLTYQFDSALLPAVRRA
# ETV1, sequence (P50549 whole entry): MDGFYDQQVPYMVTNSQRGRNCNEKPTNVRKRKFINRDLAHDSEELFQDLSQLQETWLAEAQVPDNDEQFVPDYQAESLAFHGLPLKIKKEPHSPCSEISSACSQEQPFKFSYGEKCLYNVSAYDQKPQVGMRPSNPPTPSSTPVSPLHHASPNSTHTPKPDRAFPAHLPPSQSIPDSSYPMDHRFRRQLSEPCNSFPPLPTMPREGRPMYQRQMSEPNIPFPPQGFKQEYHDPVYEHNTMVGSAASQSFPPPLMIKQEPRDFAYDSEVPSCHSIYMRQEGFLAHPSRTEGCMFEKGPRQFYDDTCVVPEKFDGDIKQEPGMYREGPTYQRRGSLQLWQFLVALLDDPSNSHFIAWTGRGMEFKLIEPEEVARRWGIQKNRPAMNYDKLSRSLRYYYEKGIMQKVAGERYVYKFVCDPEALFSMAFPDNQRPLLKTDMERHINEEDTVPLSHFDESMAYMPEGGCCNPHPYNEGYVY
# CRX, sequence (O43186 whole entry): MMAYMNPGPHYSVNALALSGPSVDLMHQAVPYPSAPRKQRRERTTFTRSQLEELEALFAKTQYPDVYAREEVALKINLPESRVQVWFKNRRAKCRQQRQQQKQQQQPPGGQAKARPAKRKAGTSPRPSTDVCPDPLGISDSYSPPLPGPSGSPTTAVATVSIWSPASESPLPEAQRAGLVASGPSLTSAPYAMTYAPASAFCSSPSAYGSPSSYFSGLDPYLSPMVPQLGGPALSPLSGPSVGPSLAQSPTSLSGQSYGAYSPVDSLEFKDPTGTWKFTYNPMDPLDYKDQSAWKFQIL
# ELF4, sequence (Q99607 whole entry): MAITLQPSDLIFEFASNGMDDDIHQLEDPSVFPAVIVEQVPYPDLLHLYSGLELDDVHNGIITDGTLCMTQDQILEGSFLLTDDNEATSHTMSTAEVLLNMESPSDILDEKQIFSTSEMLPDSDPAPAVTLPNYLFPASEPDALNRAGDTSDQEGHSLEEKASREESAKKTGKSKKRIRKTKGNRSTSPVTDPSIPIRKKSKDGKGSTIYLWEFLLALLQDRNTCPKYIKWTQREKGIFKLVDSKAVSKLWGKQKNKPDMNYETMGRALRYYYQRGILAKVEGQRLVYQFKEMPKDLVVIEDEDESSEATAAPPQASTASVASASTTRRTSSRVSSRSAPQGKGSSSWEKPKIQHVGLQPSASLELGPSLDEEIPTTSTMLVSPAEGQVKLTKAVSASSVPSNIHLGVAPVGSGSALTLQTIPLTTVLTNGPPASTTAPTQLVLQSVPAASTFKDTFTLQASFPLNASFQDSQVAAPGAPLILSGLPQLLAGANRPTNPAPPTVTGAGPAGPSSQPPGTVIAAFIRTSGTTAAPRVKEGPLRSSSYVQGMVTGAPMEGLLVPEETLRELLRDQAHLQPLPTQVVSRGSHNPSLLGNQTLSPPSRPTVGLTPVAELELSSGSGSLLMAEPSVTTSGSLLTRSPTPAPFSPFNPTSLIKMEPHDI
# ELF1, sequence (P32519 whole entry): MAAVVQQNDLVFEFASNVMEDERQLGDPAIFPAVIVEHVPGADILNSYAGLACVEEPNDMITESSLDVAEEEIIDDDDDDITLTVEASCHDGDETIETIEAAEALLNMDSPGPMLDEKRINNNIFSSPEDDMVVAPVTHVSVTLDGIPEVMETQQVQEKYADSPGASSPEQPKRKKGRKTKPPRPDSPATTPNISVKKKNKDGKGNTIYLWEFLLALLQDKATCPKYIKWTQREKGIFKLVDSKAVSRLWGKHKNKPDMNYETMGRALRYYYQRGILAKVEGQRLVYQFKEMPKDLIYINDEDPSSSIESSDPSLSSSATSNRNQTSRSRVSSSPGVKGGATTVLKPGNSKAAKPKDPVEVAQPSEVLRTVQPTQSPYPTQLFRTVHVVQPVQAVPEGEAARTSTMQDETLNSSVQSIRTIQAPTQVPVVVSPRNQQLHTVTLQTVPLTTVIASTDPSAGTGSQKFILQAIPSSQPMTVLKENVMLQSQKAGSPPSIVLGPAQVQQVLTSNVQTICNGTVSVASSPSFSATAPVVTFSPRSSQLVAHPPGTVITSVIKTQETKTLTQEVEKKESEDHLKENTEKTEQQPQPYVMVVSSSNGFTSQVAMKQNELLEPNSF
sequence,measurement,setting,value
AGTGCT,binding signal,FLI1,"1.47 fold enrichment (6-mer frequency, TF over GST control)"
same,binding signal,ELK1,"1.36 fold enrichment (6-mer frequency, TF over GST control)"
same,binding signal,GABPA,"1.29 fold enrichment (6-mer frequency, TF over GST control)"
same,binding signal,ERG,"1.37 fold enrichment (6-mer frequency, TF over GST control)"
same,binding signal,ELF1,"1.4 fold enrichment (6-mer frequency, TF over GST control)"
same,binding signal,EHF,"1.4 fold enrichment (6-mer frequency, TF over GST control)"
same,binding signal,SPI1,"1.91 fold enrichment (6-mer frequency, TF over GST control)"
same,binding signal,SPIB,"1.53 fold enrichment (6-mer frequency, TF over GST control)"
same,binding signal,ELK3,"1.59 fold enrichment (6-mer frequency, TF over GST control)"
same,binding signal,FEV,"1.4 fold enrichment (6-mer frequency, TF over GST control)"
same,binding signal,ETV5,"1.4 fold enrichment (6-mer frequency, TF over GST control)"
same,binding signal,HSF1,"1.15 fold enrichment (6-mer frequency, TF over GST control)"
same,binding signal,SPIC,"1.67 fold enrichment (6-mer frequency, TF over GST control)"
same,binding signal,ELF4,"1.33 fold enrichment (6-mer frequency, TF over GST control)"
same,binding signal,ELK4,"1.37 fold enrichment (6-mer frequency, TF over GST control)"
same,binding signal,ETV2,"1.42 fold enrichment (6-mer frequency, TF over GST control)"
same,binding signal,ELF3,"1.02 fold enrichment (6-mer frequency, TF over GST control)"
same,binding signal,CRX,"1.16 fold enrichment (6-mer frequency, TF over GST control)"
same,binding signal,ETV1,"1.32 fold enrichment (6-mer frequency, TF over GST control)"
